# Source: PubChem BioAssay (several laboratories)
# GDH-TPI counter = GDH-TPI coupled enzyme inhibition counter-screen; GDH-TPI coupled enzyme counterscreen, NADH absorbance; inhibition, % at 4.8 µM; 1.2% of 360,000 active; in the data active means inhibition above about 30%;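 further: 0% = DMSO wells and 100% = wells lacking the enzyme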
# FBA Mtb inh = Mtb fructose-bisphosphate aldolase inhibition | 2.3% of 360,000 active | P9WQA3 | inhibition, % at 1 µM | purified M. tuberculosis FBA, fluorescence read-out | AID 588726; in the data active means inhibition above about 27%;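 further: 0% = vehicle and 100% = reference inhibitor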
# Target sequence (P9WQA3 whole entry, looked up): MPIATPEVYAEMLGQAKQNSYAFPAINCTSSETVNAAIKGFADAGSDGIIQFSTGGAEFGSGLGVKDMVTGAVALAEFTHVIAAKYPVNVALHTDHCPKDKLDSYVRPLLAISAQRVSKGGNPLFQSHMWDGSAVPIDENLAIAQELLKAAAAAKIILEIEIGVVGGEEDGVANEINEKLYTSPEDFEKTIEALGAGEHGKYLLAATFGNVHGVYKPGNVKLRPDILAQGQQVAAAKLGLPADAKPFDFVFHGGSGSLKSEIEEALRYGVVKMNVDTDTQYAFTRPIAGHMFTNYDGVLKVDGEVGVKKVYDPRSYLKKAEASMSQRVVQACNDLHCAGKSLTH
# BioA inh = blocks M. tuberculosis BioA enzyme activity | purified M. tuberculosis BioA enzyme, plate reader | 0.096% of 360,000 active | inhibition, % at 9.99 µM; in the data active means inhibition above about 40%
# Vc quorum ag = quorum light induction in luxS cqsA deficient V. cholerae | V. cholerae BH1578 lux reporter, luminescence, 6 h | activation, % at 18.7 µM | 0.16% of 350,000 active | AID 588436; in the data active means activation mostly above about 9.7%, no sharp cut-off
# An asterisk follows results filed as active; i = inactive; . = not tested or not shown; + = active, no number. This is a sample that favours compounds with a hit; in the whole collection about 3% have one here.
SMILES,GDH-TPI counter,FBA Mtb inh,BioA inh,Vc quorum ag
C[C@@H]1CCCCO[C@H](CN(C)C(=O)c2ccccc2)[C@@H](C)CN([C@@H](C)CO)C(=O)c2cc(NC(=O)c3ccccc3)ccc2O1,.,.,-1,.
C/C(=N\NC(=O)c1nc2ccccn2c1C)c1cc2ccccc2o1,33*,1,.,0
COc1cccc(CN2[C@@H]3CN(C(=O)CC(F)(F)F)c4ccccc4[C@@H]3[C@@H]2CO)c1,.,.,1,.
CN(C)c1ccc(C=NNC(=O)c2cccnc2)cc1,52*,1,.,i
CC(=O)c1cc2ccc(O)cc2oc1=O,10,+,-1,-4
CCCCn1nc2cc(C(=O)NCc3cc(C(F)(F)F)cc(C(F)(F)F)c3)ccc2c1OC,-3,10,-2,0
Cc1ccc(S(=O)(=O)c2c(N)n(CC3CCOC3)c3nc4ccccc4nc23)cc1 (configuration not stated),22,+,-2,-11
COc1ccc(COc2cc(-c3cccc(OC)c3)nc3ccc(NC(=O)c4ccc(C)cc4)cc23)cc1,20,16,-1,7
C[C@H](CO)N1C[C@H](C)[C@@H](CN(C)Cc2ccccc2)Oc2ccc(NC(=O)C3CCCCC3)cc2C1=O,.,.,2,.
O=C(O)c1ccc2cc(-c3ccccc3)[nH]c2c1,23,+,-2,i
O=[N+]([O-])c1ccc(-c2nc(Cl)c3c(n2)CCCC3)o1,32*,-2,.,30*
CN1CCCN=C1COC(=O)C(O)(c1ccccc1)C1CCCCC1 (configuration not stated),3,-1,-1,29*
C/C=C(/C)C(=O)O[C@@H]1c2c(ccc3ccc(=O)oc23)O[C@@H]1C(C)(C)OC(C)=O,7,15,0,i
Cc1c(NC(=S)N/N=C/C=C/c2ccc([N+](=O)[O-])cc2)c(=O)n(-c2ccccc2)n1C,32*,4,.,0
COc1ccc(C#Cc2cnc3c(c2)C(=O)N([C@H](C)CO)C[C@H](C)[C@H](CN(C)C(=O)Nc2cccc4ccccc24)O3)cc1OC,.,.,2,.
Cc1cc(=O)oc2c(CN3CCC(C)CC3)c(O)c(Cl)cc12,15,+,-3,0
O=C(/C=C/c1ccco1)OCn1nnc2ccccc2c1=O,-2,-1,.,0
COc1cc(/C=N/NC(=O)c2cnccn2)ccc1O,34*,-4,.,i
N#C/C(=C\c1ccncc1)c1nc2ccccc2o1,6,10,-2,-1
CCNC(=O)C[C@H]1C=C[C@H](NC(=O)NC2CCCCC2)[C@@H](CO)O1,.,.,-2,.
C[C@H](CO)N1C[C@H](C)[C@@H](CN(C)Cc2cccnc2)Oc2cc(C#CCN(C)C)ccc2S1(=O)=O,.,.,2,.
CO[C@H]1CN(C)C(=O)c2cc(NC(=O)NC(C)C)ccc2OC[C@H](C)N(CCC(F)(F)F)C[C@@H]1C,.,.,1,.
COC(=O)C1=CNC=C(C(=O)OC)C1c1cccc(OC)c1,4,195*,-2,1
CNC[C@H]1Oc2ccc(NS(=O)(=O)c3cccs3)cc2C(=O)N([C@@H](C)CO)C[C@@H]1C,.,.,-1,.
C/C(=N\Nc1ccc(S(N)(=O)=O)cc1[N+](=O)[O-])c1ccco1,41*,-6,0,0
SMILES,GDH-TPI counter,FBA Mtb inh,BioA inh,Vc quorum ag
Cc1cc(C)cc(Cn2c3ccc(NC(=O)NCCc4cccs4)cc3c(=O)n2C)c1,4,171*,1,0
CN1CCN(C(=O)C[C@@H]2C[C@H]3c4cc(NC(=O)CC5CC5)ccc4O[C@H]3[C@@H](CO)O2)CC1,.,.,-2,.
CCOCCCNC(=O)c1c(N)n(-c2ccc(S(N)(=O)=O)cc2)c2nc3ccccc3nc12,6,33*,-1,i
N#Cc1c(C(F)(F)F)cc(-c2ccccc2)[nH]c1=O,0,+,-1,i
CCOC(=O)C(/C=C(\C#N)C(=O)OCC)=C(/N)N1CCN(c2ccccc2)CC1,36*,0,-4,.
CO[C@@H]1CN(C)C(=O)c2ccc(NS(=O)(=O)c3ccccc3C)cc2OC[C@@H](C)NC[C@@H]1C,.,.,-2,.
Cc1cc(=O)oc2c(C)c(OCC(=O)N3C[C@H]4C[C@@H](C3)c3cccc(=O)n3C4)ccc12,5,4,1,0
C[C@@H]1CN([C@H](C)CO)C(=O)Cc2cc(NC(=O)Cn3cnnn3)ccc2O[C@@H]1CN(C)S(=O)(=O)c1cccs1,.,.,0,.
Nc1c(S(=O)(=O)c2cccs2)c2nc3ccccc3nc2n1/N=C/c1cccc(O)c1,45*,19,-3,-7
COCCCNC(=O)c1cc2cc3cc(OC)ccc3nc2o1,9,122*,-2,i
COc1ccc(CNC(=O)C[C@@H]2C[C@H]3c4cc(NC(=O)C5CCC5)ccc4O[C@H]3[C@H](CO)O2)cc1,.,.,-2,.
C[C@@H]1CCCCO[C@@H](CN(C)C(=O)NC2CCCCC2)[C@H](C)CN([C@@H](C)CO)C(=O)c2cc(NS(=O)(=O)c3ccc(F)cc3)ccc2O1,.,.,0,.
CN1CCN(C(=O)C[C@H]2CC[C@@H]3[C@H](COC[C@@H](O)CN3CC3CC3)O2)CC1,.,.,-4,.
Cc1cc(=O)oc2c(CN3CCCCC3)c(O)c(Cl)cc12,2,+,0,0
Cn1c(CC(=O)Nc2ccc(Cl)c(Cl)c2)n[nH]c1=S,-1,55*,0,i
O=C(NN1C(=O)/C(=C/c2cccs2)SC1=S)c1ccncc1,34*,-7,.,0
C[C@H](O)C#Cc1ccc2c(c1)O[C@@H](CN(C)Cc1cncnc1)[C@H](C)CN([C@@H](C)CO)S2(=O)=O,.,.,8,.
Cc1nc(-c2cnn(-c3ccccc3)c2)c2cc(C)oc2n1,9,119*,.,i
Cc1ccccc1S(=O)(=O)NCC[C@@H]1CC[C@@H](NS(=O)(=O)c2ccccc2C)[C@H](CO)O1,.,.,1,.
CN1N=C(C(=O)N=c2sc3ccccc3n2C)CCC1=O,49*,1,.,i
C[C@H](CO)N1C[C@H](C)[C@@H](CN(C)C(=O)Nc2ccc(C(F)(F)F)cc2)Oc2ccc(NC(=O)CCC(F)(F)F)cc2CC1=O,.,.,0,.
CCCC1=[N+](CC)CCn2c(C)ccc21,31,-1,-3,-1
O=C(NCC1CCCCC1)[C@H]1[C@H](CO)[C@H]2Cn3c(ccc(-c4ccccc4F)c3=O)[C@@H]1N2,.,.,0,.
C[C@@H]1CN([C@@H](C)CO)C(=O)c2cc(N(C)C)ccc2O[C@@H](C)CCCCO[C@@H]1CN(C)C(=O)Nc1ccc(F)cc1,.,.,2,.
O=C(C[C@H]1CC[C@@H]2[C@H](COC[C@@H](O)CN2S(=O)(=O)c2ccc(Oc3ccccc3)cc2)O1)Nc1ccccc1,.,.,3,.
COc1ccc(C2=Nn3c(nnc3-c3ccco3)SC2)cc1OC,37*,-1,0,i
c1cn2c(Nc3ccc4c(c3)OCCO4)c(-c3ccc(N4CCOCC4)cc3)nc2cn1,40*,2,.,0
COc1c(CC=C(C)C)c(O)cc2oc(=O)c3c4ccc(O)cc4oc3c12,5,142*,0,0
CC(C)CC#Cc1ccc2c(c1)O[C@@H](CN(C)Cc1ccccc1F)[C@@H](C)CN([C@@H](C)CO)S2(=O)=O,.,.,-1,.
O=S(=O)(O)c1cc2oc(-c3ccccc3)nc2c2ccccc12,19,+,1,1
